3T3 cytotox: kills NIH 3T3 cells. 94,000 compounds, 4.3% hits. Potency, µM (doses to about 96.7 µM), hits mostly inhibitors. AID 1345082. NIH 3T3 viability, CellTiter-Glo ATP luminescence, 48-72 h; note: nearly all actives have a fitted effect of over 55% in size
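Cells were seeded at 400 per well, treated with pin-transferred compound, and kept 48 or 72 hr at 37 °C before CellTiter-Glo addition and luminescence imaging of cellular ATP.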
HEK293 tox: HEK 293 cell cytotoxicity. HEK 293 viability, ATP luminescence (CellTiter-Glo), 48-72 h. Potency, µM (titrated, usually from 115 µM), usual class: inhibitors. 94,000 compounds, 6.6% hits. AID 1345083; note: nearly all actives have a fitted effect of over 60% in size
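HEK 293 cells seeded at 250 cells/well were exposed to compound for 48 or 72 hr at 37 degree Celsius. Viability taken as ATP content by CellTiter-Glo luminescence.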
Luciferase inh: inhibitors of firefly (Photinus pyralis) luciferase | AID 1347043 | purified P. pyralis luciferase, luminescence, biochemical | 76,000 compounds, 2.5% hits | P08659 | Potency, µM (highest dose often 115 µM), hits mostly inhibitors; note: nearly all actives have a fitted effect of over 65% in size
Target sequence (P08659 whole entry, looked up): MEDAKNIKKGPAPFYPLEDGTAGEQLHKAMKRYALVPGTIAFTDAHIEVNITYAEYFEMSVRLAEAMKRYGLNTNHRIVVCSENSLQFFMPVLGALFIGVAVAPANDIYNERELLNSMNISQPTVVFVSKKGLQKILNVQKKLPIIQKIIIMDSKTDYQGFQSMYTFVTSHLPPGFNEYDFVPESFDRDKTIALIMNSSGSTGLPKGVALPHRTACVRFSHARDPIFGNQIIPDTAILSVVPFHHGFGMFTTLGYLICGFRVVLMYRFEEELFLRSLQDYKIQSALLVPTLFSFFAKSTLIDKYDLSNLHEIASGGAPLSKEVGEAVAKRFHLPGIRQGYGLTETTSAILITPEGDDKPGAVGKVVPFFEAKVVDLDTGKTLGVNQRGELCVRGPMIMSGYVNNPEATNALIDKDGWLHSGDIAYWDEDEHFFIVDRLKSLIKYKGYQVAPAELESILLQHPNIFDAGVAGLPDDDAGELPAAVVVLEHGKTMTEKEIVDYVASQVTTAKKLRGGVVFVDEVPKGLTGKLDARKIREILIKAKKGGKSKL
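Inhibitors were tested against purified firefly luciferase in a biochemical, low-substrate format (both substrates at 10uM) and luminescence measured with a CCD imager.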
NPR1 antag: human Npr1 receptor antagonism | P16066 | 76,000 compounds, 1.6% hits | AID 1347048 | Potency, µM (top dose mostly 46.3 µM), actives largely listed as inhibitors | HEK293 hNpr1 GloSensor cGMP, ANP-stimulated luminescence; calls by dose curve; note: nearly all actives have a fitted effect of over 60% in size
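Compound pre-incubated 30 min at room temperature on GloSensor-loaded HEK293 cells stably carrying hNpr1 and the pGS-40F cGMP biosensor. Stimulation uses hNppA at 0.1 nM final; luminescence is taken at baseline and 20 min post-agonist.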
Of the large screens only hits and unclear results are named; the others gave an inactive call. An excerpt weighted towards active compounds, which were near 11% of everything screened. Unless noted, calls come from the whole dose curve; as a rule, active = well fitted curve in the direction sought with a large enough effect; inconclusive = small, poorly fitted or top-dose-only effect, or another doubt; inactive = no such curve, though single readings can be large; an effect the other way counts as inactive or inconclusive.

COc1ccc(CC(=O)NC2CCCN(c3cc(-c4ccc(F)cc4)[nH]n3)C2)cc1OC (stereo unspecified)	3T3 cytotox inconclusive, HEK293 tox 45µM, NPR1 antag inconclusive
COc1ncc(-c2n[nH]c3c2CC(=O)N(Cc2ccccc2)C3)cn1	3T3 cytotox 25.1µM, HEK293 tox inconclusive
CCn1cc(-c2ccc(OC)cc2)cc1C(=O)N1CCCCCC1	HEK293 tox inconclusive
COc1ccc(-c2cc(N3CCC(NC(=O)COc4ccccc4C)CC3)n[nH]2)cc1	3T3 cytotox 25µM, HEK293 tox inconclusive, NPR1 antag inconclusive
COc1cc(F)ccc1-c1cc2c(ccn2Cc2ccncc2)c(N2CCOCC2)n1	3T3 cytotox inconclusive, HEK293 tox 79.4µM
COc1cccc(CN2CCCC(Cc3ncc(C)n3Cc3ccccc3)C2)c1OC (stereo unspecified)	3T3 cytotox inconclusive, HEK293 tox 50.1µM
CN(C)c1ncc2c(n1)C(C)(C(=O)Nc1ccncc1)CCC2 (stereo unspecified)	3T3 cytotox 10µM, HEK293 tox inconclusive
Cc1noc(C)c1-c1cc2cc(CO)oc2c(-c2cccc(OC(C)C)c2)n1	3T3 cytotox inconclusive, HEK293 tox 89µM
CCc1c(-c2nc(C3CCOC3)no2)[nH]c2ccccc12 (stereo unspecified)	3T3 cytotox inconclusive, HEK293 tox inconclusive
CC1=C[C@@H](CNC(=O)CC(C)(C)CC(=O)O)[C@H](C(C)C)C[C@H]1Cc1nc2ccc(F)cc2[nH]1	none
COC(=O)c1ccc2nc(C[C@@H]3C[C@@H](C(C)C)[C@H](CNS(=O)(=O)c4ccccc4)C=C3C)[nH]c2c1	3T3 cytotox 32µM, HEK293 tox 28µM
CS(=O)(=O)N1CCc2ccc(C(=O)Nc3ccc(Cl)c(C(F)(F)F)c3)cc21	HEK293 tox 20µM, Luciferase inh 17.8µM, NPR1 antag inconclusive
CC(C)(C#N)c1ccc(-c2cc(CO)ccn2)cc1	3T3 cytotox inconclusive, HEK293 tox inconclusive, Luciferase inh 32µM
CC(C)C[C@@H]1N[C@H](C(=O)NCc2ccccn2)Cc2cn(Cc3ccncc3)c3cccc1c23	3T3 cytotox inconclusive, HEK293 tox 25µM
COC[C@@H]1CN(Cc2ccc(F)cc2Cl)C[C@H]1C(=O)NC1CC1	none
Cc1ccc(NC(=O)c2cc3n(n2)CC(c2ccc4c(c2)OCO4)OC3)cc1F (stereo unspecified)	HEK293 tox 39.8µM, NPR1 antag inconclusive
O=C(C1CCC1)N1CCC(Oc2cccc(F)c2)C1 (stereo unspecified)	none
COc1cccc(-c2cc(C(=O)NCc3c(C)cc(C)[nH]c3=O)c3c(c2)N(C(C)C)CCO3)c1OC	3T3 cytotox inconclusive, HEK293 tox 79µM
O[C@H]1CC[C@@H](Cc2cc(-c3ccc(F)cc3)on2)O[C@@H]1CNC1CCOCC1	Luciferase inh inconclusive
CN1C[C@@H](NS(=O)(=O)c2ccccc2)C[C@H]1c1nc(-c2ccc(F)cc2)no1	3T3 cytotox inconclusive, HEK293 tox 100µM, Luciferase inh inconclusive
COc1cc(Cl)ccc1C(=O)NC1CCN(c2cc(-c3ccc(F)cc3)[nH]n2)CC1	3T3 cytotox 35.5µM, HEK293 tox inconclusive
COc1cccc(-c2c(C(=O)NCCN3CCOCC3)nc3sccn23)c1	3T3 cytotox inconclusive (no result: Luciferase inh, NPR1 antag)
O=C(NC1CCCc2c1[nH]c1c(Cl)cccc21)c1ccccn1 (stereo unspecified)	3T3 cytotox inconclusive, HEK293 tox inconclusive
O=c1c2c(n(Cc3cccnc3)n1CCc1ccccc1)CN(Cc1cccc(O)c1)CC2	3T3 cytotox inconclusive
Cc1cccc(N2CCN(C(=O)c3ccc4c(c3)N(C)C3CCCCN3C4=O)CC2)c1 (stereo unspecified)	3T3 cytotox inconclusive, HEK293 tox 32µM
O=C(NCCc1ccccc1)c1cc(-c2cc(Cl)cc(Cl)c2)c2nncn2n1	none (no result: Luciferase inh, NPR1 antag)
O=c1c2nc(-c3ccccc3)ccc2ncn1-c1ccccc1	3T3 cytotox inconclusive, HEK293 tox inconclusive
COc1ccc(C(=O)N2CCC3(CC2)CC(c2nc(C)no2)N(C)C3)cc1 (stereo unspecified)	none (no result: Luciferase inh, NPR1 antag)
COc1ccc(NC(=O)CCc2ccc3c(c2)CN(C(=O)NC(C)C)CCO3)cn1	HEK293 tox 79µM
COc1ccc(C(=O)NC[C@H]2Cn3c(-c4ccc(F)cc4)cnc3CO2)cc1	3T3 cytotox inconclusive, HEK293 tox inconclusive, NPR1 antag inconclusive
COc1ccc(CNC(=O)C[C@@H]2CCNC[C@@H]2Cc2cc(CC3CCCCC3)on2)cc1	3T3 cytotox 28µM, HEK293 tox 28µM, NPR1 antag inconclusive
Cc1ccc(C2=NC3(CCN(C(=O)c4ccsc4)CC3)ON2)cc1	Luciferase inh 40µM
CNC(=O)c1cc(C2CC2)nc2c1c(C1CCCN1C(=O)Cc1cccc(Cl)c1)nn2C (stereo unspecified)	HEK293 tox inconclusive (no result: Luciferase inh, NPR1 antag)
O=C(c1ccncc1)N1CCC(CCOc2ccc(F)cc2)C1 (stereo unspecified)	3T3 cytotox inconclusive, HEK293 tox inconclusive
CC(C)CN(C1CCOCC1)C1CN(C(=O)Nc2ccccc2)C1	none (no result: Luciferase inh, NPR1 antag)
Cc1nc(-c2cccc(Cl)c2)n(CC(=O)Nc2cccc(C(C)C)c2)c(=O)c1CCO	3T3 cytotox 25µM, HEK293 tox inconclusive
CC(=O)N1CCC(NC[C@@H]2C=C(C)[C@H](Cc3nc4ccc(F)cc4[nH]3)C[C@H]2C(C)C)CC1	3T3 cytotox 79µM, HEK293 tox inconclusive
CN(C)c1cccc(C(=O)NC2CCN(c3cc(-c4ccc(F)cc4)[nH]n3)CC2)c1	3T3 cytotox inconclusive, HEK293 tox inconclusive, Luciferase inh 35µM, NPR1 antag inconclusive
COc1ccc(-c2cccc(C(=O)N3CCC(NC(=O)c4ccc5c(c4)OCO5)CC3)c2)nn1	none (no result: Luciferase inh, NPR1 antag)
CCN1c2cc(C(=O)Nc3ccc(OC(F)(F)F)cc3)ccc2C(=O)N2CCCCC21 (stereo unspecified)	3T3 cytotox inconclusive
CC(C)(N)C(=O)N1CCCC(N2CCN(Cc3ccc4c(c3)OCO4)CC2)C1 (stereo unspecified)	HEK293 tox inconclusive
Cn1nccc1C(=O)N[C@@H]1CN(Cc2ccccc2)C[C@H]1CO	HEK293 tox inconclusive
Cc1noc2c(N3CCN(Cc4ccccc4)CC3)cc(-c3ccsc3)nc12	3T3 cytotox inconclusive, HEK293 tox 56µM
O=C(Cn1cccc1-c1nc(-c2ccc3c(c2)OCO3)no1)NCc1ccc(F)cc1	none
c1ccc(CN2Cc3[nH]cnc3C[C@H]2c2nc(-c3ccccc3)no2)cc1	3T3 cytotox inconclusive, HEK293 tox 71µM
O=C1[C@@H]2C[C@@H](CN2Cc2ccc(F)c(F)c2)Oc2ccccc2N1Cc1ccccn1	3T3 cytotox inconclusive, HEK293 tox inconclusive
Cc1cc(C)cc(NC(=O)c2ccc3c(c2)N(C)C2CCCCN2C3=O)c1 (stereo unspecified)	3T3 cytotox inconclusive, HEK293 tox inconclusive, Luciferase inh inconclusive

High-throughput results from PubChem BioAssay.
